From the supplement of paper PMC9135407
Several values for one entry are separate records, joined by “and”; a condition that tells them apart may be missing. Equal entries are not always repeated. Structures can show the parent of a compound that is named as a salt. Hit rate of the full screen: of about 5,800 compounds, about 620 (11%) showed activity. What follows is part of a selection rich in actives, with near analogues and random picks from the rest. Unmarked numbers belong to inactive results.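 How the source made its calls: active = score above a cut-off or among the top three wells of a plate; in these data no inactive exceeds 0.85.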

Test system: primary human hepatic stellate cells (donor 1)
Assay: scaled lipid accumulation score (0 = DMSO-like, 1 = nortriptyline-like); higher = stronger HSC inactivation (lipid re-accumulation), active = hit call of the paper
Details: 48 h
[1] = library stock concentration: 3.33 mM
[2] = library stock concentration: 10 mM
[3] = library stock concentration: 1 mM
[4] = library stock concentration: 400 uM
[5] = library stock concentration: 2 mM
[6] = library stock concentration: 80 uM

Structure (SMILES): Cn1sc(=O)n(Cc2ccccc2)c1=O [GSK-3b Inhibitor I]
- scaled lipid accumulation score [1]: ≤ 0

Structure (SMILES): Cc1ccc(NC2=CC(=O)c3sc(C)nc3C2=O)cc1 [Cdk4 Inhibitor III]
- scaled lipid accumulation score [1]: 0.942 (active)

Structure (SMILES): Cc1ccc(NC2=CC(=O)c3sc(C)nc3C2=O)cc1 [Ryuvidine]
- scaled lipid accumulation score [2]: 0.904 (active)

Structure (SMILES): O=C(O)[C@]1(Cc2cccc(Nc3nccs3)n2)CC[C@@H](Oc2cccc(Cl)c2F)CC1
- scaled lipid accumulation score [1]: ≤ 0
- scaled lipid accumulation score [2]: 0.039

Structure (SMILES): CCC[C@H](NC(=O)[C@@H]1[C@H]2CCC[C@H]2CN1C(=O)[C@@H](NC(=O)[C@@H](NC(=O)c1cnccn1)C1CCCCC1)C(C)(C)C)C(=O)C(=O)NC1CC1 [Telaprevir (VX-950)]
- scaled lipid accumulation score [1]: ≤ 0
- scaled lipid accumulation score [2]: ≤ 0

Structure (SMILES): CCCCCCCCCCCCCCCCOC[C@H](COP(=O)([O-])OCC[N+](C)(C)C)OC(=O)NC [Methylcarbamyl PAF C-16]
- scaled lipid accumulation score [3]: ≤ 0

Structure (SMILES): O=C(O)CCC/C=C\C[C@H]1[C@@H](/C=C/[C@@H](O)CCc2ccccc2)[C@H](O)C[C@@H]1O [8-iso-17-phenyl trinor Prostaglandin F2.alpha.]
- scaled lipid accumulation score [3]: ≤ 0

Structure (SMILES): O=C1CC2(CCCC2)CC(=O)N1CCCCNCC1COc2ccccc2O1 (configuration not stated)
- scaled lipid accumulation score [2]: 0.376

Structure (SMILES): CNC(C)C(=O)NC(C(=O)N1CCCC1C(=O)NC(C(=O)NCCCCCCNC(=O)C(NC(=O)C1CCCN1C(=O)C(NC(=O)C(C)NC)C1CCCCC1)C(c1ccccc1)c1ccccc1)C(c1ccccc1)c1ccccc1)C1CCCCC1 (configuration not stated)
- scaled lipid accumulation score [1]: 0.26
- scaled lipid accumulation score [2]: 0.061

Structure (SMILES): Cl.O=C(NCCCN1CCCCCC1)C(c1ccccc1)C1CCCCC1 (configuration not stated)
- scaled lipid accumulation score [2]: 0.897 (active)

Structure (SMILES): CCN(CC)CCOC(=O)C(c1ccccc1)C1CCCCC1 (configuration not stated) [Drofenine hydrochloride]
- scaled lipid accumulation score: 0.317
- scaled lipid accumulation score [2]: 0.335

Structure (SMILES): CN1CC(O)C(O)C(O)C1CO (configuration not stated) [N-Methyl-1-deoxynojirimycin]
- scaled lipid accumulation score [2]: ≤ -0.07

Structure (SMILES): Cc1[nH]nc2ccc(-c3cncc(OC[C@@H](N)Cc4ccccc4)c3)cc12
- scaled lipid accumulation score [2]: 0.795

Structure (SMILES): Cc1n[nH]c2ccc(-c3cncc(OC[C@@H](N)Cc4ccccc4)c3)cc12
- scaled lipid accumulation score [1]: 1.24 (active)

Structure (SMILES): O=c1cnn([C@@H]2O[C@H](CO)[C@@H](O)[C@H]2O)c(=O)[nH]1
- scaled lipid accumulation score [2]: ≤ 0

Structure (SMILES): CNCCC(Oc1ccc(C(F)(F)F)cc1)c1ccccc1.Cl (configuration not stated) [Fluoxetine]
- scaled lipid accumulation score (library stock concentration: 5.8 mM): 0.96 (active)

Structure (SMILES): CNCCC(Oc1ccc(C(F)(F)F)cc1)c1ccccc1.Cl (configuration not stated)
- scaled lipid accumulation score [2]: 0.914 (active)

Structure (SMILES): CNCCC(Oc1ccc(C(F)(F)F)cc1)c1ccccc1.Cl (configuration not stated) [Fluoxetine hydrochloride] [listing 1 of 2 here]
- scaled lipid accumulation score [2]: 1.57 (active)

Structure (SMILES): CNCCC(Oc1ccc(C(F)(F)F)cc1)c1ccccc1.Cl (configuration not stated) [Fluoxetine HCl]
- scaled lipid accumulation score [1]: 0.709 (active)
- scaled lipid accumulation score [2]: 1.02 (active)

Structure (SMILES): CCCCCCCCCCCCCCCC(=O)N[C@H](C)CO [R-Palmitoyl-(1-methyl) Ethanolamide]
- scaled lipid accumulation score [3]: 0.031

Structure (SMILES): CCCCC[C@H](O)/C=C/[C@H]1[C@@H](O)CC(=O)[C@@H]1CCCCCCC(=O)O [11.beta.-Prostaglandin E1]
- scaled lipid accumulation score [3]: ≤ 0

Structure (SMILES): COc1ccnc2[nH]cc(C(=O)C(=O)N3CCN(C(=O)c4ccccc4)C[C@H]3C)c12
- scaled lipid accumulation score [1]: ≤ 0
- scaled lipid accumulation score [2]: 0.019

Structure (SMILES): O=C(O)c1ccc(N2C(=O)C(=Cc3ccc(-c4ccc([N+](=O)[O-])cc4)o3)C=C2c2ccccc2)cc1
- scaled lipid accumulation score [1]: 0.129
- scaled lipid accumulation score [2]: 0.284

Structure (SMILES): Cc1nc(N)ncc1-c1nc(N2CCOCC2)c2sc(C(C)(C)O)cc2n1
- scaled lipid accumulation score [4]: 0.092
- scaled lipid accumulation score [5]: ≤ -0.005
- scaled lipid accumulation score [2]: ≤ -0.005

Structure (SMILES): O=C(CCCCc1ccccc1)C(F)(F)C(F)(F)F
- scaled lipid accumulation score [3]: ≤ 0

Structure (SMILES): CC1CC(OC(=O)C(O)c2ccccc2)CC(C)(C)C1 (configuration not stated)
- scaled lipid accumulation score [2]: 0.065

Structure (SMILES): CC1CC(OC(=O)C(O)c2ccccc2)CC(C)(C)C1 (configuration not stated) [Cyclandelate]
- scaled lipid accumulation score [1]: ≤ 0
- scaled lipid accumulation score [2]: 0.196

Structure (SMILES): COc1cc2c(cc1OC)-c1[nH]nc(Nc3cccc(F)c3)c1C2 [PDGF Receptor Tyrosine Kinase Inhibitor IV]
- scaled lipid accumulation score [1]: 0.044

Structure (SMILES): COc1cc2c(cc1OC)-c1[nH]nc(Nc3cccc(F)c3)c1C2
- scaled lipid accumulation score [6]: ≤ -0.001
- scaled lipid accumulation score [4]: ≤ -0.001
- scaled lipid accumulation score [3]: ≤ 0
- scaled lipid accumulation score [5]: 0.073
- scaled lipid accumulation score [2]: 0.232

Structure (SMILES): O[C@H]1[C@H](O)[C@@H](O)[C@@H]2O[C@@H]2[C@@H]1O (racemic) [Conduritol b epoxide]
- scaled lipid accumulation score (library stock concentration: 12.3 mM): ≤ 0

Structure (SMILES): Cc1cc(O)c(C=O)c2c1C(=O)Oc1c(C)c(O)c3c(c1O2)C(O)OC3=O (configuration not stated) [Norstictic acid]
- scaled lipid accumulation score [2]: ≤ 0

Structure (SMILES): CNCC[C@H](Oc1ccc(C(F)(F)F)cc1)c1ccccc1 [S-(+)-Fluoxetine hydrochloride]
- scaled lipid accumulation score [2]: 0.403

Structure (SMILES): CN(CC[C@@H](Oc1ccc(C(F)(F)F)cc1)c1ccccc1)CC(=O)[O-].[Li+]
- scaled lipid accumulation score [2]: 0.149

Structure (SMILES): CNCCC(Oc1ccc(C(F)(F)F)cc1)c1ccccc1.Cl (configuration not stated) [Fluoxetine hydrochloride] [listing 2 of 2 here]
- scaled lipid accumulation score: 1.05 (active)

Structure (SMILES): CNCCC(Oc1ccc(C(F)(F)F)cc1)c1ccccc1 (configuration not stated) [Fluoxetine]
- scaled lipid accumulation score [2]: 0.637

Structure (SMILES): CNCCC(Oc1ccc(C(F)(F)F)cc1)c1ccccc1 (configuration not stated) [Fluoxetine hydrochloride]
- scaled lipid accumulation score [2]: 0.09

Structure (SMILES): CN(CC[C@@H](Oc1ccc(-c2ccccc2)cc1)c1ccc(F)cc1)CC(=O)O [ALX 5407 hydrochloride]
- scaled lipid accumulation score [2]: ≤ -0.006

Structure (SMILES): O=C(NCc1ccncc1)C12CC3CC(C1)CC(c1ccc(Cl)cc1)(C3)C2
- scaled lipid accumulation score (library stock concentration: 13.1 mM): 0.27

Structure (SMILES): C[C@H](N[C@@H](CCc1ccccc1)C(=O)O)C(=O)N1Cc2ccccc2C[C@H]1C(=O)O
- scaled lipid accumulation score [2]: ≤ 0

Structure (SMILES): CN1CCN(C(=O)c2cc3cc(Cl)ccc3[nH]2)CC1
- scaled lipid accumulation score [1]: 0.053
- scaled lipid accumulation score [2]: 0.452

Structure (SMILES): Cc1[nH]c(/C=C2\C(=O)Nc3ccc(S(=O)(=O)N(C)c4cccc(Cl)c4)cc32)c(C)c1C(=O)N1CCN(C)CC1
- scaled lipid accumulation score [6]: 0.129
- scaled lipid accumulation score [4]: 0.261

Structure (SMILES): O=C1Nc2ccc(Cl)cc2/C1=C/c1cc(Cl)c(O)c(Cl)c1
- scaled lipid accumulation score [6]: ≤ -0.001
- scaled lipid accumulation score [4]: ≤ -0.001
- scaled lipid accumulation score [5]: ≤ -0.001
- scaled lipid accumulation score [2]: ≤ -0.001

Structure (SMILES): CN1CCCN(C(=O)c2cccc(-c3ccc(/C=C4/C(=O)Nc5ccc(Cl)cc54)o3)c2)CC1
- scaled lipid accumulation score [1]: 0.657
- scaled lipid accumulation score [2]: ≤ -0.001

Structure (SMILES): Cc1[nH]c(/C=C2\C(=O)Nc3ccc(S(=O)(=O)N(C)c4cccc(Cl)c4)cc32)c(C)c1C(=O)N1CCN(C)CC1 [Met Kinase Inhibitor]
- scaled lipid accumulation score [1]: 1.38 (active)

Structure (SMILES): Cc1[nH]c(/C=C2/C(=O)Nc3ccc(S(=O)(=O)N(C)c4cccc(Cl)c4)cc32)c(C)c1C(=O)N1CCN(C)CC1
- scaled lipid accumulation score [5]: 0.927 (active)
- scaled lipid accumulation score [2]: 1.14 (active)

Structure (SMILES): Cc1[nH]c(/C=C2\C(=O)Nc3ccc(S(=O)(=O)Cc4c(Cl)cccc4Cl)cc32)c(C)c1C(=O)N1CCC[C@@H]1CN1CCCC1 [listing 1 of 2 here]
- scaled lipid accumulation score [6]: 1.15 (active)
- scaled lipid accumulation score [4]: 1.16 (active)
- scaled lipid accumulation score [5]: 1.16 (active)

Structure (SMILES): O=C1Nc2ccc(Cl)cc2/C1=C/c1cc(Cl)c(O)c(Cl)c1 [PKR Inhibitor, Negative Control]
- scaled lipid accumulation score [1]: ≤ 0

Structure (SMILES): Cc1[nH]c(/C=C2\C(=O)Nc3ccc(S(=O)(=O)Cc4c(Cl)cccc4Cl)cc32)c(C)c1C(=O)N1CCC[C@@H]1CN1CCCC1 [listing 2 of 2 here]
- scaled lipid accumulation score [1]: 0.429
- scaled lipid accumulation score [2]: 0.553 and 0.41 and 0.638

Structure (SMILES): Cc1[nH]c(C=C2C(=O)Nc3ccc(S(=O)(=O)N(C)c4cccc(Cl)c4)cc32)c(C)c1C(=O)N1CCN(C)CC1
- scaled lipid accumulation score [1]: 1.39 (active)
- scaled lipid accumulation score [2]: 1.27 (active)

Structure (SMILES): COC(=O)C[C@H](NC(=O)[C@H](C)NC(=O)[C@@H](NC(=O)OCc1ccccc1)C(C)C)C(=O)CF
- scaled lipid accumulation score (library stock concentration: 10.7 mM): ≤ -0.012

Structure (SMILES): CC(=O)N[C@@H](CCC(N)=O)C(=O)O
- scaled lipid accumulation score [2]: ≤ 0

Structure (SMILES): N#CC(c1ccnc(NCCc2cccnc2)n1)c1nc2ccccc2s1 (configuration not stated)
- scaled lipid accumulation score [6]: ≤ 0
- scaled lipid accumulation score [4]: ≤ 0
- scaled lipid accumulation score [5]: 0.058
- scaled lipid accumulation score [2]: 0.62

Structure (SMILES): N#CC(c1ccnc(NCCc2cccnc2)n1)c1nc2ccccc2s1 (configuration not stated) [JNK Inhibitor V]
- scaled lipid accumulation score [1]: 0.329

Structure (SMILES): CC(=O)NCCCCCCNC(C)=O
- scaled lipid accumulation score [2]: ≤ 0

Structure (SMILES): COc1cc2c(cc1O)[C@@H](Cc1ccc(O)cc1)[N+](C)(C)CC2 [Magnocurarine iodide]
- scaled lipid accumulation score [2]: 0.116

Structure (SMILES): CCOCC(O)COc1ccc(NC(=O)CC[S+](C)C)cc1 (configuration not stated) [Suplatast Tosylate]
- scaled lipid accumulation score [1]: ≤ 0
- scaled lipid accumulation score [2]: ≤ 0

Structure (SMILES): CCOCC(O)COc1ccc(NC(=O)CC[S+](C)C)cc1 (configuration not stated) [Suplatast tosylate]
- scaled lipid accumulation score [2]: ≤ -0.001

Structure (SMILES): NC1=NCC2c3ccccc3Cc3ccccc3N12 (configuration not stated) [Epinastine hydrochloride]
- scaled lipid accumulation score [2]: 0.592

Structure (SMILES): NC1=NCC2c3ccccc3Cc3ccccc3N12 (configuration not stated) [Epinastine HCl]
- scaled lipid accumulation score [1]: ≤ 0
- scaled lipid accumulation score [2]: 0.038

Structure (SMILES): CCOC(=O)C(Cc1ccc(O)cc1)NC(C)=O (configuration not stated) [Acetyl tyrosine ethyl ester]
- scaled lipid accumulation score [2]: ≤ 0

Structure (SMILES): CCCCC/C=C/C/C=C/CCCCCCCC(=O)O [Linoelaidic Acid]
- scaled lipid accumulation score [3]: 0.006

Structure (SMILES): C[C@]12CC[C@H](O)CC1=CC[C@@H]1[C@@H]2CC[C@]2(C)C(n3cnc4ccccc43)=CC[C@@H]12 [Galeterone]
- scaled lipid accumulation score [1]: 0.137

Structure (SMILES): CC(=O)[C@H]1CC[C@H]2[C@@H]3CC=C4C[C@@H](O)CC[C@]4(C)[C@H]3CC[C@]12C [Pregnenolone]
- scaled lipid accumulation score: 0.084
- scaled lipid accumulation score [1]: ≤ 0
- scaled lipid accumulation score (library stock concentration: 6.3 mM): ≤ 0
- scaled lipid accumulation score [2]: ≤ 0

Structure (SMILES): C[C@]12CC[C@H](O)CC1=CCC1C2CC[C@]2(C)C(n3cnc4ccccc43)=CCC12 (some centres not stated) [Galeterone]
- scaled lipid accumulation score [2]: 1.27 (active)
